# Compound activity: PubChem BioAssay, National Center for Advancing Translational Sciences (NCATS)
# D3 antag: D3 dopamine receptor (human) antagonism | P35462 | D3R cells, DiscoveRx beta-arrestin luminescence, antagonist mode; active compounds read low | max response, negative = inhibition, % | 2.5% of 360,000 active | AID 652054; in the data active = max response below about -50%; inconclusive = no clear call, values can overlap the other calls; also: % is scaled to controls: 0 for no effect and ±100 for the full control effect
# Target sequence (P35462 whole entry, looked up): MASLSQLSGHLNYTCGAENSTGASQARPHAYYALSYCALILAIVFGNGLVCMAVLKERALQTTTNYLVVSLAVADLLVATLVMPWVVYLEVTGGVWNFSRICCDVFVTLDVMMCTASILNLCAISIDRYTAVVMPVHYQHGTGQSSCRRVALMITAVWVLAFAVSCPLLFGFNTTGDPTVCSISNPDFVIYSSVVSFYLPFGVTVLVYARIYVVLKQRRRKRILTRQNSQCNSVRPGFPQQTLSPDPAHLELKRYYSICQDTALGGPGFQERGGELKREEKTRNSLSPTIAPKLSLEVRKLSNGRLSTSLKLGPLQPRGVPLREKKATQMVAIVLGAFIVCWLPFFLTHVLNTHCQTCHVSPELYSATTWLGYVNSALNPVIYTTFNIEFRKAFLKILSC
#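 Cells expressing the human receptor were seeded at 1500 cells/well, incubated overnight at 37 degrees C in 5% CO2, then exposed to library compounds with dopamine controls for 90 minutes at 37 degrees C before luminescent detection.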
# a7 integrin act: activators of alpha7 integrin expression for muscular dystrophy. alpha7betagal myoblasts, beta-gal FDG fluorescence, 48 h. Potency, µM (titrated, usually from 38.3 µM), for inactives: top-dose activation, actives largely listed as activators. 0.064% of 350,000 active. AID 624291; active = well fitted activation curve with a large enough effect; inconclusive = small, poorly fitted or top-dose-only effect; inactive = no such curve, though single readings can be large or run the other way;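 also: potency is read from the fitted curve at half-maximal effect; 100% = response of the positive control SU9516; nearly all actives have a fitted effect of over 60% in size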
#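 alpha7betagal+/- myoblasts (passage 13, 250/well) treated 48 h at 37C with compounds at 1:260 dilution of DMSO stock. Lysed, then beta-galactosidase activity read as FDG fluorescence (ex 480/em 540) after 30 min, with pre-read for autofluorescence.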
# DRD3 agonist: activates the human D3 dopamine receptor | D3R DiscoveRx beta-arrestin cells, luminescence, 90 min | max activation, % | 0.58% of 410,000 active | AID 652048; in the data active = max activation above about 30%; also: 0% is about no effect
#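 Cells at 1500/well, incubated overnight, then treated with pinned compounds (dopamine as control) for 90 min at 37 degrees C. DiscoveRx reagent added for 30 - 60 minutes at room temperature; luminescence read.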
# An asterisk follows results filed as active; ? = inconclusive; . = not tested or not shown; ! = not confirmed by another sample. The list is not random: actives were taken first. Their share in the collection is about 2.9%.
SMILES,D3 antag,a7 integrin act,DRD3 agonist
O=C1c2ccccc2C(=O)C1c1ccc(F)cc1,.,.,61.9*
Cc1ccc(S(=O)(=O)NC(=S)NC2CCCCC2)cc1,-13.9,-26.3%,-0.1
Cc1ccc(NC(=O)CCCCCN2C(=O)c3ccccc3C2=O)nc1,-6.5,13.3%,-7.6
CSc1ccc(/C=C/c2ccc3cccc(O)c3n2)cc1,-58.2*,-47.0%,-25.2
COc1ccccc1-c1nnc(NC(=O)C2CCCN2S(=O)(=O)c2cccs2)o1 (stereo not given),17.2,-7.8%,3.2
CCn1nc(C)c2c(-c3ccccc3)cc(=O)n(C(C)C(=O)Nc3cc(C)ccc3C)c21 (stereo not given),.,.,-13.4
Nc1ccc(Oc2ccc3c(c2)C(=O)N(CC2CCCO2)C3=O)cc1 (stereo not given),-2.4,-19.5%,-8.1
Cc1ccc(S(=O)(=O)Nc2ccc(O)c3ccccc23)c(C)c1,-53.2*,0.8%,-12.6
COc1ccc(C2=Nc3ccc(Br)cc3C(c3ccccc3)N2CC(=O)NN)cc1 (stereo not given),-92.8*,23.6%,-15.8
OC[C@@H](O)[C@@H](O)CO,-9.5,33.8%,10.6
CCOC(=O)NC1Cc2ccccc2C1Sc1ccccn1 (stereo not given),3.1,8.7%,-2.0
Cc1ccc(S(=O)(=O)NC(C)C(=O)NC(C)c2cccs2)cc1 (stereo not given),-24.2,?,-24.6
O=C(/C=C/c1ccccc1)OCc1ccccc1,.,.,3.8
CC1Sc2ccccc2N(CC(=O)N(C(C)C)C(C)C)C1=O (stereo not given),-70.3*,13.8%,-3.0
CSc1ccc(C(=S)N2CCCCCC2)cc1,-9.0,-11.1%,6.6
O=S(=O)(NC(=NC1CCCCC1)c1ccccc1F)c1ccccc1,-2.8,10µM*,-0.2
COc1ccc2nc3ccccc3nc2c1NC(=O)c1ccc(Cl)cc1Cl,3.2,17.6%,-2.0
O=C(NCc1nc2ccccc2[nH]1)C1=C[C@H](C2CCCCC2)C[C@H](OCc2ccc(CO)cc2)O1,59.8,-37.7%,41.2*
COc1cc(/C=C/C(=O)N(C)CC(=O)Nc2ccccc2SC)cc(OC)c1OC,-24.6,-24.5%,-6.1
CCOC(=O)c1ccc(NC(=O)c2nc[nH]c2C(=O)N[C@H](C)CO)cc1,-4.7,10.2%,-1.0
Cc1ccc(Cl)cc1N1CCN(S(=O)(=O)c2ccc3c(c2)CC(=O)N3C)CC1,-14.2,-4.0%,68.6*!
Nc1n[nH]c(N)c1N=Nc1ccc(Cl)cc1Cl,15.2,-52.9%,14.4
CN(C(=O)OCc1ccccc1)C(CC(N)=O)C(=O)O (stereo not given),-98.7*,1.9%,-12.4
CCCCNC(=O)c1ccc2nc(CC)c(N(CCC(C)C)CCN(C)C)n2c1,16.1,.,-12.0
O=C(CCCc1ccccc1)N1CCN(C2CCCCC2)CC1,-84.5*,0.0%,-5.8
SMILES,D3 antag,a7 integrin act,DRD3 agonist
O=C(Nc1nnc(S(=O)(=O)N2CCOCC2)s1)c1ccc(F)cc1,-3.2,-11.8%,3.9
CSCC[C@@H](C(=O)NCCCCCCCCCCC(=O)N1CCN(C(=O)OC(C)(C)C)CC1)n1cc(CCO)nn1,76.8,-25.0%,23.6
COc1cc(N)c(Cl)cc1C(=O)OCC(=O)NCc1cccs1,7.2,1.5%,-7.8
O=C(O)CCCC(=O)Nc1ccc(Sc2ccc([N+](=O)[O-])cc2)cc1,-4.5,20.0%,-2.1
Cc1ccc(CN2CCN(CCCn3cnc4c(OCc5ccccc5)ncnc43)CC2)cc1,-53.4*,-26.1%,-63.9
COc1cc(/C=N/NC(=O)Cc2ccccc2)ccc1Oc1ccc([N+](=O)[O-])cc1[N+](=O)[O-],-24.5,4.9%,-11.4
Cc1ccc(C(=O)NCC(=O)NCCSc2ccc(Br)cc2)cc1,-56.7*,5.9%,-13.4
O=C(/C=C/c1ccccc1)C1=C(O)C(=O)N(CCO)C1c1cccc([N+](=O)[O-])c1 (stereo not given),-15.4,-8.0%,-9.4
C/C=C/c1ccc(OCCCCN(C)Cc2ccccc2)c(OC)c1,-11.6,-6.0%,-19.3
CSCCCN1CCCC(CO)(Cc2ccccc2F)C1 (stereo not given),-56.2*,-37.5%,-7.4
C=CCc1cc(C)ccc1OCC(O)CN1CCN(c2ccccc2)CC1 (stereo not given),-23.7,0.0%,75.3*
CCS(=O)(=O)c1ccc(N=Nc2ccc(O)c3ncccc23)c(OC)c1,?,-59.9%,-2.5
O=C(c1ccccc1)c1ccc(OCCCN2CCCCC2)cc1,-83.0*,-26.7%,-1.6
COc1ccc(C(CNC(=O)c2cccc(S(=O)(=O)Nc3ccccc3OC)c2)N2CCCC2)cc1 (stereo not given),-64.7*,-29.6%,-30.8
NC(=O)c1ccccc1OCC(=O)O,17.3,-16.5%,6.0
